# Results from PubChem BioAssay (EPA / NIEHS).
# Records with an inconclusive call do not appear. Calls of active or inactive are those of the source. How the source made its calls, unless noted: active means hit-call score of the fitted dose curve at least 0.9, where 1 is the maximum; inactive means score below 0.9.
# Tests used:
# [1] = CCTE_Deisenroth_AIME_384WELL_CTox_Inactive: Cytotoxicity Assessment (CTOX) in CCTE's 384-well Estrogen Receptor Transactivation Assay without AIME metabolic competence (metabolism negative), Deisenroth Lab (AID 2284039; active means hit-call score of the fitted dose curve at least 0.9, where 1 is the maximum;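 further: cell viability via live-cell protease substrate cleaved to fluorescent probe; cells exposed 24 h to medium preincubated 2 h with alginate-water beads without S9; loss of fluorescence signal means loss of viability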)
# How it was run: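 VM7Luc4E2 cells, metabolism-negative arm: test chemicals (0.002–200 uM, 10 points) pre-incubated 2 h with alginate-water microspheres, then medium transferred to cells for 24 h. Viability read as protease-substrate cleavage to fluorescent probe; loss-of-signal, bidirectional fitting.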
# SERPINA7 (gene 6906) = assay: CCTE_GLTED_hTBG: CCTE's human Thyroxine-binding Globulin (TBG) Inhibition Assay, Great Lakes Toxicology and Ecology Division (GLTED) Lab (AID 2284343; active means hit-call score of the fitted dose curve at least 0.9, where 1 is the maximum;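 further: active chemicals lower fluorescence versus DMSO baseline by displacing probe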)
# How it was run: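 Measures how far test chemicals displace ANSA bound to purified human TBG. The read-out is fluorescence at 380 nm excitation and 475 nm emission, taken after 2 h of incubation.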
# [2] = test system: Thyroperoxidase (TPO), gene 54314; assay: CCTE_Simmons_AUR_rTPO: CCTE's Amplex UltraRed Assay for Thyroperoxidase (TPO) Inhibition, Simmons Lab (AID 2283662; active means hit-call score of the fitted dose curve at least 0.9, where 1 is the maximum;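 further: potency for loss of signal meaning inhibition of peroxidase activity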)
# How it was run: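 Rat thyroid microsomes (5 ug protein) with 25 uM Amplex UltraRed and 300 uM H2O2 in 200 mM phosphate buffer, 30 min at 37C in dark; fluorescence 544/590 nm. Eight concentrations, 5 nM–87.5 uM final, 0.5% DMSO, triplicate biological replicates.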
# [3] = CCTE_Simmons_CellTiterGLO_HEK293T: Viability Assessment in CCTE's Assays for Thyroperoxidase (TPO) Inhibition, Simmons Lab (AID 2283665; active means hit-call score of the fitted dose curve at least 0.9, where 1 is the maximum;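 on AC50: cells exposed to compound for 24 h before readout; actives reduce ATP signal below DMSO vehicle meaning cytotoxicity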)
# How it was run: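 Cytotoxicity counter-screen: human HEK293T cells in low-serum (1% FBS) medium receive test chemical, 5 nM to 87.5 uM final, for 24 h; ATP is quantified by luciferase luminescence.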
# [4] = biological target: Luciferin 4-monooxygenase (Photinus pyralis) (UniProt P08659); assay: CCTE_Simmons_QuantiLum_inhib_2: CCTE's Firefly Luciferase Inhibition Assay, Simmons Lab (AID 2283767; active means hit-call score of the fitted dose curve at least 0.9, where 1 is the maximum;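 on AC50: potency for inhibitors that lower luciferase luminescence relative to DMSO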)
# How it was run: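 Counter-screen for nonspecific enzyme inhibition: purified firefly luciferase incubated 30 min at 37C with chemicals up to 87.5 uM final, then luminescence measured after luciferin/dATP injection; activity fitted against DMSO baseline.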
# [5] = BSK_BT_PBMCCytotoxicity: PBMC Cytotoxicity Assessment in the BioMAP Diversity Plus: BT Assay (AID 2284225); details: primary human B cells with PBMC;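 further: PBMC viability measured by Alamar Blue dye reduction fluorescence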
# How it was run: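 75,000 cells/well; cpd 1 h → SEB + TSST-1 (20 ng/mL final each) → 90 h → Alamar Blue 6 h → fluor. 546/580 nm. DMSO = neg. control/baseline.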
# [6] = read-out: Secreted IgG (sIgG), gene 3500; assay: BSK_BT_sIgG: BioMAP Diversity Plus: BT Assay for Secreted IgG (sIgG) Biomarker Activity (AID 2284226); details: primary human B cells with PBMC
# How it was run: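 Secreted IgG from a human primary B cell–PBMC co-culture was measured by ELISA 24 hours after dosing, with DMSO defining baseline activity.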
# [7] = BSK_BT_Bcell_Proliferation: Viability Assessment in the BioMAP Diversity Plus: BT Assay for B cell Proliferation (AID 2284227); details: primary human B cells with PBMC
# How it was run: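 Human B cells co-cultured with PBMC were dosed with test chemicals and relative cell number was quantified by SRB staining at 72 h. Cells were fixed in 10% TCA, stained with 0.1% SRB and read at 560 nm. Activity was fitted in the positive direction against DMSO.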
# [8] = read-out: Interleukin 17A (IL17A), IL17A (gene 3605); assay: BSK_BT_xIL17A: BioMAP Diversity Plus: BT Assay for Interleukin 17A (IL17A) Biomarker Activity (AID 2284229); details: primary human B cells with PBMC
# How it was run: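 Co-culture of human B cells and PBMC, dosed for 24 h in 96-well format. Secreted IL-17A measured with Luminex xMAP; gain-direction fitting against DMSO as baseline.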
# [9] = read-out: Tumor necrosis factor (Homo sapiens) (UniProt P01375); assay: BSK_BT_xTNFa: BioMAP Diversity Plus: BT Assay for Tumor necrosis factor alpha (TNF-alpha) Biomarker Activity (AID 2284230); details: primary human B cells with PBMC
# How it was run: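 B cells with PBMC in co-culture, dosed and sampled at 24 h; secreted TNF-alpha measured by Luminex xMAP bead assay. Activity fitted in the gain direction against DMSO as negative control and baseline.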
# [10] = read-out: Vascular cell adhesion molecule 1 (VCAM1), VCAM1 (gene 7412); assay: BSK_MyoF_VCAM1: BioMAP Diversity Plus: MyoF Assay for Vascular cell adhesion molecule 1 (VCAM1) Biomarker Activity (AID 2284231); details: primary human lung fibroblasts
# How it was run: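 Primary human lung fibroblasts (BioMAP MyoF system) dosed with chemical, VCAM-1 measured by ELISA 24 hours later. Fitted in the positive direction against DMSO; parallel SRB staining assessed cytotoxicity.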
# [11] = read-out: Collagen I, COL1A1 (gene 1277); assay: BSK_MyoF_CollagenI: BioMAP Diversity Plus: MyoF Assay for Collagen I Biomarker Activity (AID 2284238); details: primary human lung fibroblasts
# How it was run: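 Primary human lung fibroblasts (MyoF system) treated 24 h; Collagen I quantified by ELISA and fitted in positive direction against DMSO. Parallel SRB total-protein staining assessed overt cytotoxicity.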
# [12] = read-out: Collagen III, COL3A1 (gene 1281); assay: BSK_MyoF_CollagenIII: BioMAP Diversity Plus: MyoF Assay for Collagen III Biomarker Activity (AID 2284239); details: primary human lung fibroblasts
# How it was run: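 Primary human lung fibroblasts (BioMAP MyoF system) exposed 24 h. Collagen III measured by ELISA; positive-direction fit relative to DMSO.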
# [13] = read-out: Interleukin 2 (IL2), IL2 (gene 3558); assay: BSK_BT_xIL2: BioMAP Diversity Plus: BT Assay for Interleukin 2 (IL2) Biomarker Activity (AID 2284245); details: primary human B cells with PBMC
# How it was run: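 Secreted interleukin-2 from human B cell/PBMC co-cultures, measured 24 h post-dosing by Luminex multiplex immunoassay. Upward-direction curve fitting against DMSO baseline.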
# [14] = read-out: Basic fibroblast growth factor (bFGF), FGF2 (gene 2247); assay: BSK_MyoF_bFGF: BioMAP Diversity Plus: MyoF Assay for Basic fibroblast growth factor (bFGF) Biomarker Activity (AID 2284246); details: primary human lung fibroblasts
# How it was run: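 In this multiplexed cell system, lung fibroblasts (human primary) receive test chemical for 24 h before ELISA detection of bFGF; DMSO defines baseline and the analysis direction is positive.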
# [15] = read-out: Collagen IV, COL4A1 (gene 1282); assay: BSK_MyoF_CollagenIV: BioMAP Diversity Plus: MyoF Assay for Collagen IV Biomarker Activity (AID 2284247); details: primary human lung fibroblasts
# How it was run: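 Activity is scored as a signal increase over DMSO in an ELISA for Collagen IV, measured on human lung fibroblasts at 24 h after chemical treatment. Cytotoxicity is checked in parallel cultures by sulforhodamine B total-protein staining.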
# [16] = read-out: TIMP metallopeptidase inhibitor 1 (TIMP1), TIMP1 (gene 7076); assay: BSK_MyoF_TIMP1: BioMAP Diversity Plus: MyoF Assay for TIMP metallopeptidase inhibitor 1 (TIMP1) Biomarker Activity (AID 2284269); details: primary human lung fibroblasts
# How it was run: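 ELISA quantified TIMP-1 levels after 24 h dosing of primary human lung fibroblasts, with DMSO as baseline. Parallel SRB total protein staining (0.1% SRB after TCA fixation, 560 nm) flagged overt cytotoxicity.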
# [17] = biological target: Peroxisome proliferator-activated receptor gamma (Homo sapiens) (UniProt P37231); assay: OT_PPARg_PPARgSRC1_1440: Odyssey Thera (OT) 24-hour Protein-Complementation Assay for Peroxisome Proliferator-activated Receptor Gamma/ SRC-1 Co-activator (AID 2283388; active means hit-call score of the fitted dose curve at least 0.9, where 1 is the maximum)
# How it was run: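 HEK293T transiently transfected with PPARg/SRC-1 split-Venus YFP fusions 48 h before dosing, then treated 24 h at 37C. Fixed cells imaged; nuclear/cytoplasmic 488 nm fluorescence ratio, gain of signal versus DMSO.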
# [18] = biological target: human Retinoic Acid Receptor gamma (RARg), RARG (gene 5916) (UniProt P13631); assay: ATG_RARg_TRANS: Attagene TRANS-FACTORIAL HepG2 Assay for human Retinoic Acid Receptor gamma (RARg) (AID 2283009; active means hit-call score of the fitted dose curve at least 0.9, where 1 is the maximum)
# How it was run: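 HepG2, RARg-GAL4 TRANS system, 24 h exposure; reporter mRNA by RT-PCR + CE fluorescence; increase over DMSO.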
# [19] = biological target: Aryl hydrocarbon receptor (Homo sapiens) (UniProt P35869); assay: ATG_Ahr_CIS: Attagene CIS-FACTORIAL HepG2 Assay for human Aryl Hydrocarbon Receptor (Ahr) (AID 2282930); details: HepG2 AhR cis-factorial reporter transcription; actives raise or lower the signal
# How it was run: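 HepG2, transient MRTU (cis) transfection, 24 h exposure. RNA → cDNA → PCR → 6-FAM primer extension → HpaI 2 h 37 C → CE. Fit: bidirectional, DMSO baseline.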
# Chain of human Retinoic Acid Receptor gamma (RARg), RARG (gene 5916) (P13631 whole entry, looked up, the tested form may be a part): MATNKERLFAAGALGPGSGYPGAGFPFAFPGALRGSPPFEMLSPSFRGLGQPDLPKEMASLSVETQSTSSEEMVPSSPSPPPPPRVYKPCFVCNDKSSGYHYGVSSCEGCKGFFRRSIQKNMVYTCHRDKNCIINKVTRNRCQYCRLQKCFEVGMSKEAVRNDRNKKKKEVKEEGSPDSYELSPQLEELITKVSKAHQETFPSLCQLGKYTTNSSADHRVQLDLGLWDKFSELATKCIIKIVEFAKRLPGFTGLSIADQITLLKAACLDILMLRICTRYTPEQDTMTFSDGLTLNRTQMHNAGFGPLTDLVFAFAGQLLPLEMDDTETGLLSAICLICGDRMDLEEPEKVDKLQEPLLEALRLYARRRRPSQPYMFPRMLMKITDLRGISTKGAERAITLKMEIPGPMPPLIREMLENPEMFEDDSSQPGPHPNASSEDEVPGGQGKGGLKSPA
# Chain of Aryl hydrocarbon receptor (Homo sapiens) (P35869 whole entry, looked up): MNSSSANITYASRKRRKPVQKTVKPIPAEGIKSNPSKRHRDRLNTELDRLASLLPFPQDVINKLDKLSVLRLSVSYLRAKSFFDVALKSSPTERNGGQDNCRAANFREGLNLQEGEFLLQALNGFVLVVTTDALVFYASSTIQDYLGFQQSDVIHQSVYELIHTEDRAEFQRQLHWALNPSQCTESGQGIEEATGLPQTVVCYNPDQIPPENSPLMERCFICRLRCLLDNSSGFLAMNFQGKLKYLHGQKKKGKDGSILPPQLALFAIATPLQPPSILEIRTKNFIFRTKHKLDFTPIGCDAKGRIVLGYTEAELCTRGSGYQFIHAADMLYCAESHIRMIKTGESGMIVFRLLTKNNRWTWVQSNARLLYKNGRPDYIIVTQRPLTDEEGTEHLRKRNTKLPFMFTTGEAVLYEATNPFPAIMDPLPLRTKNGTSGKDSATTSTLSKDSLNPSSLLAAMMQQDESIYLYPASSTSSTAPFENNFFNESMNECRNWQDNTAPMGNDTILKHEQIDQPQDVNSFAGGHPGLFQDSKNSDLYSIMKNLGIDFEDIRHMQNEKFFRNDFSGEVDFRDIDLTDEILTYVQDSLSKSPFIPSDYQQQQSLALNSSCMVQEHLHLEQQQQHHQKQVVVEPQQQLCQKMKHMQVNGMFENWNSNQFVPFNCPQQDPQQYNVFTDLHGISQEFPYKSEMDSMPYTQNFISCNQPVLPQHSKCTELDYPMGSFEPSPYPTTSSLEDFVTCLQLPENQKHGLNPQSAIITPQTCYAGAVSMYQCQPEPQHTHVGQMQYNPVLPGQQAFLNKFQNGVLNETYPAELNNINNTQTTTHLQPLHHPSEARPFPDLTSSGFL
# Chain of Peroxisome proliferator-activated receptor gamma (Homo sapiens) (P37231 whole entry, looked up, the tested form may be a part): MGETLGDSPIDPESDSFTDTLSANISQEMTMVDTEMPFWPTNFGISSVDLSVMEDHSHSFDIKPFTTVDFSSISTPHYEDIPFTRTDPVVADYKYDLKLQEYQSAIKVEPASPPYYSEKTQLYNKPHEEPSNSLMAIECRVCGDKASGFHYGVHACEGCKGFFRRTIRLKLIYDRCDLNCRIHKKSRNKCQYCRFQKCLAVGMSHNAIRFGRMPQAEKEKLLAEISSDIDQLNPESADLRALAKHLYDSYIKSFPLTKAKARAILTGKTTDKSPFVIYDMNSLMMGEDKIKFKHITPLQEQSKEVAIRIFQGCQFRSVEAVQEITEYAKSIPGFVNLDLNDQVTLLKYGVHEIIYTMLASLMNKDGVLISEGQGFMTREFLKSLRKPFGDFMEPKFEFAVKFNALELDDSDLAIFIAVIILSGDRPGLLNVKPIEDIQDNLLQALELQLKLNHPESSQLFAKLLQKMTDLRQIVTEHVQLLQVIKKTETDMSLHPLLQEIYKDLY
# Chain of Tumor necrosis factor (Homo sapiens) (P01375 whole entry, looked up): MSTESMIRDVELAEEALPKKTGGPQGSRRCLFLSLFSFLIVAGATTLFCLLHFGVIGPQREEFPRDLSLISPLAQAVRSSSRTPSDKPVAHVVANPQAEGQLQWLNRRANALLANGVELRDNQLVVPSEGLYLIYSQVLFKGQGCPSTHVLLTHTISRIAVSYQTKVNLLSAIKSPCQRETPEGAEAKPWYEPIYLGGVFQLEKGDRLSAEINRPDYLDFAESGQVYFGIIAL
# Chain of Luciferin 4-monooxygenase (Photinus pyralis) (P08659 whole entry, looked up): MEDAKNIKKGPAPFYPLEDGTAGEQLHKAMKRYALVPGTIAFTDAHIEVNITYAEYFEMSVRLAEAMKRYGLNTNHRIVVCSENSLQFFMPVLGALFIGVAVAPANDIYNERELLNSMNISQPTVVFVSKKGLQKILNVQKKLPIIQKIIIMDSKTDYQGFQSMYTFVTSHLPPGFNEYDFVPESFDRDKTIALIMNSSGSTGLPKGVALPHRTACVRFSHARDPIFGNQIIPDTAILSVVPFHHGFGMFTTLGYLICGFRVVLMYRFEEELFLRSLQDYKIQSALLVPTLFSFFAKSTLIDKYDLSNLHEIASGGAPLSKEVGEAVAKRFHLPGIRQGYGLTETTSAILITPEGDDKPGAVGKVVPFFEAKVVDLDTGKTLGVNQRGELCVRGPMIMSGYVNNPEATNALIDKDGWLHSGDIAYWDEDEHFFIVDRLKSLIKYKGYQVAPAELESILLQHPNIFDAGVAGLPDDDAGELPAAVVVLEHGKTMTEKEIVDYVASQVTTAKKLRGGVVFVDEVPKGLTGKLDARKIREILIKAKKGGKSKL
smiles,measurement,setting,value
CCC(C)(CCC(C)C)C(=O)O (stereo not given),outcome,[1],inactive
CC1=NN(c2cc(Cl)c(S(=O)(=O)O)cc2Cl)C(=O)C1N=Nc1ccc(S(=O)(=O)O)cc1 (stereo not given),AC50,SERPINA7 (gene 6906),39.4 µM (active)
Cc1cc(O)cc(C)c1Cl,AC50,SERPINA7 (gene 6906),22.3 µM (active)
Cc1cc(C)c(S(=O)(=O)O)cc1N=Nc1cc(S(=O)(=O)O)c2ccccc2c1O,AC50,[2],14.5 µM (active)
same,AC50,[3],13.1 µM (active)
same,AC50,[4],2.98 µM (active)
C1=CCC=C1,outcome,[1],inactive
CN(C)c1ccc(C(c2ccccc2)c2ccc(N(C)C)cc2)cc1,AC50,[2],10.6 µM (active)
same,AC50,[3],25.3 µM (active)
same,outcome,[4],inactive
CCCCCC[C@@H](O)C/C=C\CCCCCCCC(=O)O,AC50,SERPINA7 (gene 6906),41.4 µM (active)
Oc1cccc2ccccc12,AC50,[2],1.62 µM (active)
same,outcome,[3],inactive
same,AC50,[4],29.9 µM (active)
same,AC50,SERPINA7 (gene 6906),4.58 µM (active)
O=C(C(=O)c1ccccc1)c1ccccc1,outcome,[5],inactive
same,outcome,[6],inactive
same,outcome,[7],inactive
same,outcome,[8],inactive
same,outcome,[9],inactive
same,outcome,[10],inactive
same,outcome,[11],inactive
same,outcome,[12],inactive
same,outcome,[13],inactive
same,outcome,[14],inactive
same,AC50,[15],0.913 µM (active)
same,outcome,[16],inactive
CCCCOC(=O)COc1ccc(Cl)cc1Cl,outcome,[17],inactive
same,outcome,[1],inactive
same,AC50,SERPINA7 (gene 6906),9.59 µM (active)
COC(=O)CCSCCC(=O)OC,outcome,[18],inactive
CC(C)CC(=O)CC(C)C,outcome,[1],inactive
CCCCCCCC#N,outcome,[18],inactive
CO[Si](CCCNCCN)(OC)OC,outcome,[17],inactive
CC/C=C\CCO,outcome,[1],inactive
Nc1ccc(S(=O)(=O)Nc2cnc3ccccc3n2)cc1,outcome,[19],inactive
same,outcome,[17],inactive
same,AC50,[2],0.715 µM (active)
same,outcome,[4],inactive
COC(=O)/C=C\C(=O)OC,outcome,[5],inactive
same,AC50,[6],20 µM (active)
same,outcome,[7],inactive
same,outcome,[8],inactive
same,outcome,[9],inactive
same,outcome,[10],inactive
same,outcome,[11],inactive
same,outcome,[12],inactive
same,AC50,[13],12.8 µM (active)
same,outcome,[14],inactive
same,outcome,[15],inactive
same,outcome,[16],inactive
CC(C)(Oc1ccc(Cl)cc1)C(=O)O,outcome,[19],inactive
O=C(c1ccccc1)c1ccccc1O,outcome,[17],inactive
same,AC50,SERPINA7 (gene 6906),17.9 µM (active)
CCOC(=O)CC(=O)OCC,outcome,[18],inactive
CCCN[C@H]1CCc2nc(N)sc2C1,outcome,[19],inactive
O=C(CC(C(=O)OC1CCCCC1)S(=O)(=O)O)OC1CCCCC1 (stereo not given),outcome,[17],inactive
same,outcome,[1],inactive
Sc1nc2ccccc2s1,outcome,[17],inactive
same,AC50,[2],1.42 µM (active)
same,outcome,[3],inactive
same,outcome,[4],inactive
same,outcome,[5],inactive
same,outcome,[6],inactive
same,outcome,[7],inactive
same,outcome,[8],inactive
same,outcome,[9],inactive
same,outcome,[10],inactive
same,outcome,[11],inactive
same,outcome,[12],inactive
same,outcome,[13],inactive
same,outcome,[14],inactive
same,outcome,[15],inactive
same,outcome,[16],inactive
same,AC50,SERPINA7 (gene 6906),50 µM (active)
